# Results filed as inconclusive are left out. Entries that show only a call come without a potency. Activity calls are given as the source filed them. The call rests on the fitted dose curve; in most records, active means well fitted curve in the direction sought with a large enough effect; inconclusive means small, poorly fitted or top-dose-only effect, or another doubt; inactive means no such curve, though single readings can be large; an effect the other way counts as inactive or inconclusive.
# Columns and labels:
# [1] = target: Furin (Homo sapiens) (UniProt P09958); experiment: Furin counterscreen qHTS for Zika virus inhibitors (AID 1347149); further: nearly all actives have a fitted effect of over 70% in size; further: potency means the concentration at half of the fitted maximal effect
# How it was run: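 Fluorogenic cleavage of BOC-RVRR-AMC (2 microM final, Km ~15 µM) was monitored (ex 340, em 450 nm) at 37C after 15 min RT preincubation of 5 nM furin with compounds in HEPES pH 7.0 buffer with CaCl2 and Triton X-100. Percent inhibition was fitted to a 4-parameter Hill curve.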
# [2] = system: Zika virus NS2B-NS3 protease (unlinked); experiment: Optimization of GU AMC qHTS for Zika virus inhibitors: Unlinked NS2B-NS3 protease assay (AID 1347151); further: series mostly up to about 52 µM; nearly all actives have a fitted effect of over 80% in size
# How it was run: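 Noncovalent complex of NS2B hydrophilic domain and NS3 protease domain, 25 nM final, in 10 mM Tris-HCl pH 8.0, 0.01% Tween 20. AMC fluorescence change over 15 min at room temperature was fitted to a 4-parameter Hill equation.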
# [3] = system: Zika virus NS2B-NS3 protease; experiment: Primary screen GU AMC qHTS for Zika virus inhibitors (AID 1347154); further: nearly all actives have a fitted effect of over 70% in size
# How it was run: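 Unlinked Zika NS2B hydrophilic domain–NS3 protease complex at 25 nM in 10 mM Tris-HCl pH 8.0, 0.01% Tween 20, with an AMC peptide substrate. Fluorescence change (340/450 nm) over 15 min at room temperature, normalized to controls, fitted to 4-parameter Hill.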
# [4] = qHTS of pediatric cancer cell lines to identify multiple opportunities for drug repurposing: Confirmatory screen for Rh41 cells (AID 1347123);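 further: 48 h compound exposure; nearly all actives have a fitted effect of over 60% in size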; further: potency means the concentration at half of the fitted maximal effect
# How it was run: (§1)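 Viability after 48 h compound treatment at 37C, 500-1,000 cells/well, read as ATP luminescence with CellTiter-Glo. Primary screens used 11-point (MIPE, 0.78 nM-46 µM) or 8-point (NPC, 0.59 nM-46 µM) final concentrations; follow-up screens used 11-point dilutions.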
# [5] = qHTS of pediatric cancer cell lines to identify multiple opportunities for drug repurposing: Confirmatory screen for Rh18 cells (AID 1347125); further: nearly all actives have a fitted effect of over 55% in size; further: potency means the concentration at half of the fitted maximal effect
# How it was run: as §1
# [6] = qHTS of pediatric cancer cell lines to identify multiple opportunities for drug repurposing: Confirmatory screen for Rh30 cells (AID 1347126); further: nearly all actives have a fitted effect of over 55% in size; further: potency means the concentration at half of the fitted maximal effect
# How it was run: as §1
# [7] = qHTS of pediatric cancer cell lines to identify multiple opportunities for drug repurposing: Confirmatory screen for OHS-50 cells (AID 1347128);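 further: compound exposure lasted 48 h at 37 degrees C; nearly all actives have a fitted effect of over 55% in size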; further: potency means the concentration at half of the fitted maximal effect
# How it was run: as §1
# [8] = qHTS of pediatric cancer cell lines to identify multiple opportunities for drug repurposing: Confirmatory screen for SK-N-SH cells (AID 1347129);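 further: cells exposed to compound for 48 h before viability read; nearly all actives have a fitted effect of over 60% in size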; further: potency means the concentration at half of the fitted maximal effect
# How it was run: as §1
# [9] = qHTS of pediatric cancer cell lines to identify multiple opportunities for drug repurposing: Confirmatory screen for RD cells (AID 1347124);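 further: cells exposed to compound for 48 h before viability readout; nearly all actives have a fitted effect of over 65% in size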; further: potency means the concentration at half of the fitted maximal effect
# How it was run: as §1
# [10] = target: N-terminal Xaa-Pro-Lys N-methyltransferase 1 (Homo sapiens) (UniProt Q9BV86); experiment: qHTS Assay for Inhibitors of N-terminal methyltransferase 1 (NTMT1): LOPAC validation of the NTMT1 SAHH-coupled ThioGlo3 Assay (AID 1347143);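 further: SAH from peptide methylation measured as thiol fluorescence via SAHH coupling and ThioGlo3; nearly all actives have a fitted effect of over 70% in size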
# How it was run: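 Recombinant human NTMT1 (125nM) was pre-incubated 1 min at room temperature with compounds over a concentration range, then a mix of 100uM SAM, 10uM SAHH and 15uM ThioGlo3 (concentrations in added reagent) was added. ThioGlo3 fluorescence (ex 340/em 450nm) after 30 min was normalized to the initial reading.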
# [11] = target: Lysine-specific demethylase 5B (Homo sapiens) (UniProt Q9UGL1); experiment: Optimization screen for KDM5B Histone Demethylases FDH coupled qHTS against the LOPAC library (AID 1347166)
# How it was run: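 KDM5BDeltaAP (200nM final) preincubated 10 min with compound, then 12.5uM H3K4Me3, 25uM a-ketoglutarate, ascorbate, Fe(II), NAD+ and FDH added; 50mM HEPES pH 7.5, 0.01% Tween-20. NADH fluorescence (340/450 nm) change over 30 min, room temperature.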
# [12] = Confirmatory screen GU Rhodamine qHTS for Zika virus inhibitors qHTS (AID 1347157); further: potency means the concentration at half of the fitted maximal effect; nearly all actives have a fitted effect of over 70% in size
# How it was run: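 Compounds, tested up to 114 microM, were incubated for 15 minutes with 25 nM unlinked NS2B-NS3 protease at pH 8.0. Cleavage of 1.5 microM Rhodamine110 substrate was then followed by fluorescence for 15 minutes.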
# [13] = Confirmatory screen NINDS Rhodamine qHTS for Zika virus inhibitors (AID 1347161); further: potency means the concentration at half of the fitted maximal effect; nearly all actives have a fitted effect of over 60% in size
# How it was run: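 Enzyme (25 nM, linked NS2B-NS3) was preincubated 15 min with compound in 10 mM Tris-HCl pH 8.0, 0.01% Tween 20. Rhodamine110 substrate (1.5 microM) was then added and fluorescence read at start and after 15 min.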
# [14] = system: Zika virus NS2B-NS3 protease (linked); experiment: 384 well plate NINDS AMC confirmatory qHTS for Zika virus inhibitors (AID 1347163); further: nearly all actives have a fitted effect of over 50% in size; further: potency means the concentration at half of the fitted maximal effect
# How it was run: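 Linked NS2B-NS3 protease (final 5 nM, 30 nM or 60 nM) was preincubated with compounds (final up to 1 mM) for ~15 minutes. Ac-VKTGKR-AMC substrate (final 30 microM) then reacted for 25 minutes at room temperature in the dark. Fluorescence (ex 355/em 460 nm) was normalized to no-enzyme and no-inhibitor controls.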
# [15] = system: Zika virus NS2B-NS3 protease (linked construct); experiment: Confirmatory screen NINDS AMC qHTS for Zika virus inhibitors (AID 1347152); conditions: Purified linked NS2B-NS3, AMC substrate fluorescence
# How it was run: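 Purified NS2B-NS3 protease with NS2B hydrophilic domain linked to NS3 protease domain by flexible linker, 1 nM final in 10 mM Tris-HCl pH 8.0, 0.01% Tween 20. Compounds preincubated 15 min, room temperature; Bz-Nle-KRR-AMC 10 microM (Km 18.3 µM); 15-min fluorescence change, 4-parameter Hill fit.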
# [16] = ZIKV-mCherry secondary qHTS for Zika virus inhibitors (AID 1347158); further: top concentration of the series differs between compounds
# How it was run: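 Vero cells (5,000/well) were given compound, then infected with ZIKV-mCherry at MOI 1 for 48–72 h at 37 °C. After PFA fixation and Hoechst staining, imaging gave percent mCherry-positive cells. The positivity threshold was RFU above 450, 3 SD over negative controls.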
# Furin (Homo sapiens), sequence (P09958 whole entry, looked up): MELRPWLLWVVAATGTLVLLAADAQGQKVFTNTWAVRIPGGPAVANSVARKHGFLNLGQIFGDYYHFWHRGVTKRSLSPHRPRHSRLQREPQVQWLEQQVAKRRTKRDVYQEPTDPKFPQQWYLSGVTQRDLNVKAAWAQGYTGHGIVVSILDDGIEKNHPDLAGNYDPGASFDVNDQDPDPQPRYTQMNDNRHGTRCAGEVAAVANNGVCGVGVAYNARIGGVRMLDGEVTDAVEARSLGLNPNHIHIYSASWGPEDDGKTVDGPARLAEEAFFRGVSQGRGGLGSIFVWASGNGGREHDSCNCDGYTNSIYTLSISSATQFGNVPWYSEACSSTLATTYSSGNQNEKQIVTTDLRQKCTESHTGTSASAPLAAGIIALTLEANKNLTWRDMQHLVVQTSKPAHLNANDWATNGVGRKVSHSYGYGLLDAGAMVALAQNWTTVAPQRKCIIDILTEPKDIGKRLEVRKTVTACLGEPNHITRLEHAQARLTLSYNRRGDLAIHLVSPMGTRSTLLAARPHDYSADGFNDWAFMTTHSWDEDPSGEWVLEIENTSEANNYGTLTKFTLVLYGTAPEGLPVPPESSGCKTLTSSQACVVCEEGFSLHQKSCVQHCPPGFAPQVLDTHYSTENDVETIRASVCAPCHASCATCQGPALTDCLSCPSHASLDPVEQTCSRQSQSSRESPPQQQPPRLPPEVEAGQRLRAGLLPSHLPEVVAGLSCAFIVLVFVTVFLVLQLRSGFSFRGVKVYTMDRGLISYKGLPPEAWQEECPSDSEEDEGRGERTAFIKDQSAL
# Lysine-specific demethylase 5B (Homo sapiens), sequence (Q9UGL1 whole entry, looked up): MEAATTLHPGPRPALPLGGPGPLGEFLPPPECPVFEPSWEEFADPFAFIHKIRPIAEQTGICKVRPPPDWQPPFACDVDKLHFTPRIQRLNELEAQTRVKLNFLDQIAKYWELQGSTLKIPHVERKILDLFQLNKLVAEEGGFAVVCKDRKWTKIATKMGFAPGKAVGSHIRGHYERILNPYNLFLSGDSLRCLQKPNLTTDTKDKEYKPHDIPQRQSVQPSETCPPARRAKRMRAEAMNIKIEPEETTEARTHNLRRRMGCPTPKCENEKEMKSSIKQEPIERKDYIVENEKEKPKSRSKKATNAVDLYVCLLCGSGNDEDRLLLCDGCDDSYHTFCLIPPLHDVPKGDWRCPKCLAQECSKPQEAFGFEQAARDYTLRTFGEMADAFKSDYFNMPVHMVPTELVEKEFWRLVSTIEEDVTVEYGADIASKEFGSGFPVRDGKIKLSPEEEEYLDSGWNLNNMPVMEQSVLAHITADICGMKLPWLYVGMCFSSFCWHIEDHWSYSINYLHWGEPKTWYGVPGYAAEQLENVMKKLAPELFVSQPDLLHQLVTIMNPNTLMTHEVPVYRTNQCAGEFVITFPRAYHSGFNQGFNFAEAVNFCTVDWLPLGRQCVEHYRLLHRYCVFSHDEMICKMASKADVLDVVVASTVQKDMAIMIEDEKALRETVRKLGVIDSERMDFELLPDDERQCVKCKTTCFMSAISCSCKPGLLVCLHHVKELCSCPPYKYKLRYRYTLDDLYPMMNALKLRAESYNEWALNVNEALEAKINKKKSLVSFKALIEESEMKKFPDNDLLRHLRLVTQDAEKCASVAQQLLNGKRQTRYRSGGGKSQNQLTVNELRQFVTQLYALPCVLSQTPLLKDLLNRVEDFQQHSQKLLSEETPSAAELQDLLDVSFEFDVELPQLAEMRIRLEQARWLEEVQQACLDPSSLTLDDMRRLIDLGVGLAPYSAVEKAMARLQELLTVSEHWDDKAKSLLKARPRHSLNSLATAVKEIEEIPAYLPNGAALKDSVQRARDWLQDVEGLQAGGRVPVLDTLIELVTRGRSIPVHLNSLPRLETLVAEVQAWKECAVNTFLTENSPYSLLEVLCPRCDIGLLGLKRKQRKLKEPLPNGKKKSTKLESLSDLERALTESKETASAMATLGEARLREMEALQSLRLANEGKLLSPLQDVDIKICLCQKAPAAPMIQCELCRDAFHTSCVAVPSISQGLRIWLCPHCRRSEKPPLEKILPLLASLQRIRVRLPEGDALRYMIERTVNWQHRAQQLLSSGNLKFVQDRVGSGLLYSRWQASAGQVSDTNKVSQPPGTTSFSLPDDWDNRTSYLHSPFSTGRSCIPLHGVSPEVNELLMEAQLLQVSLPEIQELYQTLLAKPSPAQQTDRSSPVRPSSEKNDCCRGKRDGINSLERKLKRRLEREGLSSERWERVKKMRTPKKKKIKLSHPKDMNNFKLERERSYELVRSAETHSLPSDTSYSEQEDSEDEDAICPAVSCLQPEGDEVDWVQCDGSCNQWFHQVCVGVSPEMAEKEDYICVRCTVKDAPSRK
# N-terminal Xaa-Pro-Lys N-methyltransferase 1 (Homo sapiens), sequence (Q9BV86 whole entry, looked up): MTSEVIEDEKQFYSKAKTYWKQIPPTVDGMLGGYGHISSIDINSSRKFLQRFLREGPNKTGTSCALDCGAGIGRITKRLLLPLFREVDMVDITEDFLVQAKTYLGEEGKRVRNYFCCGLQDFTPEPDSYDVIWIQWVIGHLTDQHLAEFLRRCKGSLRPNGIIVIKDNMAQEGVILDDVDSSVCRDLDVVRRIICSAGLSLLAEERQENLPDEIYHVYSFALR
compound,measurement,setting,value
O[C@@H](c1cc(C(F)(F)F)nc2c(C(F)(F)F)cccc12)[C@H]1CCCCN1,Potency,[1],inactive
same,outcome,[2],inactive
same,Potency,[3],inactive
CCN1/C(=C/C=C/c2sc3ccccc3[n+]2CC)Sc2ccccc21,Potency,[4],0.512 µM (active)
same,Potency,[5],5.22 µM (active)
same,Potency,[6],inactive
same,Potency,[7],5.85 µM (active)
same,Potency,[8],2.29 µM (active)
same,Potency,[3],inactive
C[C@@]12C(=O)OC(=O)[C@]1(C)C1CCC2O1,Potency,[4],2.08 µM (active)
same,Potency,[9],6.57 µM (active)
same,Potency,[5],3.29 µM (active)
same,Potency,[6],3.69 µM (active)
same,Potency,[7],4.65 µM (active)
same,Potency,[8],inactive
same,Potency,[3],inactive
NC(N)=NCc1cccc(I)c1,outcome,[10],inactive
same,outcome,[2],inactive
same,outcome,[11],inactive
O=C(N/N=C/c1ccc([N+](=O)[O-])o1)c1ccc(O)cc1,Potency,[3],inactive
CC(C)(C)NC[C@H](O)COc1nsnc1N1CCOCC1,outcome,[2],inactive
same,Potency,[3],inactive
same,outcome,[11],inactive
C=C[C@@]1(C)CC(=O)[C@]2(O)[C@@]3(C)[C@@H](O)CCC(C)(C)[C@@H]3[C@H](O)[C@H](OC(C)=O)[C@@]2(C)O1,Potency,[4],inactive
same,Potency,[8],inactive
same,Potency,[3],inactive
CCCCOC(=O)CC(CC(=O)OCCCC)(OC(C)=O)C(=O)OCCCC,Potency,[3],inactive
CC(C)=CCOc1ccc(/C=C/C(=O)c2ccc(OCC=C(C)C)cc2OCC(=O)O)cc1,Potency,[1],66.3 µM (active)
same,Potency,[12],5.62 µM (active)
same,Potency,[13],6.31 µM (active)
same,Potency,[14],39.8 µM (active)
CN(C)C(=O)Nc1ccc(Cl)c(Cl)c1,Potency,[9],inactive
same,Potency,[8],inactive
same,Potency,[3],inactive
CCCCCCCCCCCCOCCOCCOCCOCCOCCOCCOCCOCCOCCO,Potency,[9],inactive
same,Potency,[5],inactive
same,Potency,[6],inactive
same,Potency,[7],inactive
same,Potency,[8],inactive
same,Potency,[3],inactive
CCC(CC)(CC(=O)Nc1cccc(/C=C/c2nc(C3CCC3)cs2)c1)C(=O)O,Potency,[1],21.5 µM (active)
same,Potency,[15],24.1 µM (active)
same,Potency,[3],inactive
same,outcome,[16],inactive
same,Potency,[13],22.1 µM (active)
same,Potency,[14],inactive
Nc1nc(Cl)nc2c1ncn2[C@@H]1O[C@H](CO)[C@@H](O)[C@@H]1F,Potency,[9],inactive
same,Potency,[6],5.22 µM (active)
same,Potency,[3],inactive
CC1CCc2c(N3CCC(O)CC3)c(F)cc3c(=O)c(C(=O)O)cn1c23 (stereo unspecified),Potency,[4],18.5 µM (active)
same,Potency,[9],inactive
same,Potency,[6],inactive
same,Potency,[8],inactive
CCCCCCCCCCC[C@@H](C[C@@H]1OC(=O)[C@H]1CCCCCC)OC(=O)[C@H](CC(C)C)NC=O,Potency,[4],4.65 µM (active)
same,Potency,[5],inactive
same,Potency,[6],inactive
same,Potency,[7],inactive
same,Potency,[8],inactive
Cc1ccccc1OCC(O)CO (stereo unspecified),Potency,[3],inactive
Cc1cc(C)cc(OCC2CNC(=O)O2)c1 (stereo unspecified),Potency,[3],inactive
O=C(O)CCNC(=O)c1ccccc1,Potency,[3],inactive
FC1(F)C(F)(F)C(F)(F)C2(F)C(F)(F)C(F)(F)C(F)(F)C(F)(F)C2(F)C1(F)F (stereo unspecified),Potency,[3],inactive
NC(=O)C1(N2CCCCC2)CCN(CCCC(=O)c2ccc(F)cc2)CC1,Potency,[3],inactive
N#C/C(=C1\SCC(c2ccccc2Cl)S1)n1ccnc1 (stereo unspecified),Potency,[3],inactive
CCOC(=O)Nc1ccc2c(c1)N(C(=O)CCN1CCOCC1)c1ccccc1S2,Potency,[3],inactive
NCc1ccccc1Sc1ccccc1CO,Potency,[3],inactive
O=C(NCCc1c[nH]c2ccccc12)c1cccnc1,Potency,[3],inactive
CCNC(=O)/C=C/c1cccc(Br)c1,Potency,[3],inactive
Nc1nc(N)c(-c2ccccc2)s1,Potency,[3],inactive
CCCCC(CC)COC(=O)c1ccc(N(C)C)cc1 (stereo unspecified),Potency,[3],inactive
Cc1ccc2c(Br)cc(Br)c(O)c2n1,Potency,[3],inactive

# — PubChem BioAssay (NCATS)
